Assay outcomes as filed in PubChem BioAssay.
Shown are actives, neighbours in structure and some others; about 2.3% of the full set was active somewhere.
USP1 inh: inhibitors of human USP1/UAF1 deubiquitinase; Potency, µM (top dose mostly 57.1 µM), usual class: inhibitors; recombinant USP1/UAF1, Ub-Rhodamine cleavage fluorescence; actives 0.23% (n = 390,000); AID 743255; O94782; also: nearly all actives have a fitted effect of over 60% in size
Target sequence (O94782 whole entry, looked up): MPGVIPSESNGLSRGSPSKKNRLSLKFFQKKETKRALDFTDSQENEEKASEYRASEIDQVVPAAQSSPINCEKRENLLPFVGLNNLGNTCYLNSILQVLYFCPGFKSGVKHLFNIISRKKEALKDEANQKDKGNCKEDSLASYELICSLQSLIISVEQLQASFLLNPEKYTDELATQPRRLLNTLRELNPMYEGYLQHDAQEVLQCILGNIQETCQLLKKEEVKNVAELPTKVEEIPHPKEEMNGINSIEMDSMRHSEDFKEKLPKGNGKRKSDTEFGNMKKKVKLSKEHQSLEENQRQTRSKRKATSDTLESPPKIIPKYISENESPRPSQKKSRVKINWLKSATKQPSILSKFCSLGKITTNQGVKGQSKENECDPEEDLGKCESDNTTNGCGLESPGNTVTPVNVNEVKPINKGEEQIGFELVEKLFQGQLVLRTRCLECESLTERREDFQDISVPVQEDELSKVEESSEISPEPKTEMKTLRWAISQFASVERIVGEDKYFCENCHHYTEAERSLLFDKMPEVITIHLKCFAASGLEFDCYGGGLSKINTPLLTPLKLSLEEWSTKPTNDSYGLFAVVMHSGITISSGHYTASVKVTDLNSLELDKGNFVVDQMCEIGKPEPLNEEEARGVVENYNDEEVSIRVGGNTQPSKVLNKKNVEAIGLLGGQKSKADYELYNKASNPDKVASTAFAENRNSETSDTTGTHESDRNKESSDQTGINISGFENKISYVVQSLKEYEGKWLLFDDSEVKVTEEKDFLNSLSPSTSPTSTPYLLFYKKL
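USP1/UAF1 complex at 1 nM was preincubated with compound for 15 min at room temperature, then Ub-Rho substrate (150nM final) was added. Fluorescence (480/540 nm) was read kinetically, 6 reads every 60 seconds.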
Tau FP inhib: blocks human tau fibril formation measured by polarization; Potency, µM (titrated, usually from 57.7 µM), usual class: inhibitors; AID 1468; P10636; actives 0.39% (n = 280,000); K18 P301L tau heparin fibrillization, Alexa594 FP, 6 h; also: nearly all actives have a fitted effect of over 55% in size
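FP of Alexa 594-tau after heparin (20 uM) induction. Substrate: human K18 P301L, 15 uM unlabeled, 0.24 uM labeled. Buffer 100 mM sodium acetate pH 7. 6 hr, 37 C.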
Tau fluor cs: counter-screen for tau fibril formation inhibitors; tau K18 P301L Alexa594 fluorescence, heparin fibrillization; Potency, µM (highest dose often 57.7 µM); actives 0.93% (n = 280,000); AID 1463; also: nearly all actives have a fitted effect of over 55% in size
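Human K18 P301L tau (15 uM unlabeled plus 0.24 uM Alexa 594-labeled, final) in 100 mM sodium acetate pH 7 was mixed with compound and 20 uM heparin and incubated 6 hr at 37 C.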
FBPA coupling cs: counter-screen for Giardia aldolase inhibitors: coupling enzyme system. activity change, negative = inhibition, % at 58.2 µM, hits read low. AID 2472. actives 0.67% (n = 290,000). coupling enzyme system counterscreen, AmpLite Red fluorescence; in the data active = activity change below about -30%
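Fluorescence at 525 nm excitation and 598 nm emission measured inhibition of the coupled detection system without aldolase. Compounds (at 57.5 uM final) were preincubated 10 min at room temperature with coupling enzyme reagent before a 20 min substrate/AmpLite Red step.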
Tau ThT inhib: blocks human tau fibril formation measured by thioflavin T | AID 1460 | actives 2.1% (n = 270,000) | Potency, µM (titrated, usually from 57.4 µM), usual class: inhibitors | recombinant tau K18 P301L, heparin-induced fibrillization, ThT fluorescence; also: nearly all actives have a fitted effect of over 55% in size
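ThT emission at 510 nm, taken 1 hr after adding 30 uM dye, quantifies aggregates formed when 20 uM heparin acts on human tau K18 P301L for 6 hr at 37 C.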
Large screens that a line does not name were inactive; [ ] = dose if it differs, or a comment. Unless noted, calls follow the shape of the dose curve; as a rule, active = well fitted curve in the direction sought with a large enough effect; inconclusive = small, poorly fitted or top-dose-only effect, or another doubt; inactive = no such curve, though single readings can be large; an effect the other way counts as inactive or inconclusive.

CCC(C)NC(=O)c1c(N)n(CC2CCCO2)c2nc3ccccc3nc12 (centres undefined)	USP1 inh inconclusive, Tau fluor cs inconclusive, FBPA coupling cs -39.6, Tau ThT inhib inconclusive
CC(=O)n1cc(C=C2C(=O)NC(=O)NC2=O)c2ccccc21	none (no result: Tau FP inhib, Tau fluor cs, Tau ThT inhib)
Cc1ccc(N2C(=O)NC(=O)/C(=C/C=C/c3ccco3)C2=O)cc1	Tau FP inhib inconclusive, Tau ThT inhib 14.1µM
Cc1cc(C=C2C(=O)NC(=O)NC2=O)c(C)n1-c1ccc2c(c1)OCO2	Tau FP inhib inconclusive, Tau ThT inhib inconclusive
Cc1cc(SCC(=O)N/N=C/c2ccco2)nc2ccccc12	FBPA coupling cs -32.0, Tau ThT inhib inconclusive
O=C1NC(=O)N(Cc2ccc(F)cc2)C(=O)/C1=C\C=C\c1ccco1	none (no result: Tau FP inhib, Tau fluor cs, Tau ThT inhib)
Cc1cc(C=C2C(=O)NC(=S)NC2=O)c(C)n1-c1ccc2c(c1)OCO2	Tau fluor cs inconclusive, Tau ThT inhib 14.1µM
OC[C@H]1O[C@@H](n2cnc3cc(Cl)c(Cl)cc32)[C@H](O)[C@H]1O	none (no result: USP1 inh)
O=C1NC(=O)N(Cc2ccccc2)C(=O)/C1=C\c1ccco1	Tau ThT inhib inconclusive
N#CC1=C(N)Oc2c(c(=O)oc3ccccc23)C1c1ccc([N+](=O)[O-])o1 (centres undefined)	USP1 inh inconclusive, Tau FP inhib inconclusive, Tau ThT inhib 10µM
CC(C)c1ccc(N2C(=O)NC(=O)/C(=C/C=C/c3ccco3)C2=O)cc1	Tau FP inhib 14.1µM, Tau ThT inhib 14.1µM
Nc1c(C(=O)NCCN2CCOCC2)c2nc3ccccc3nc2n1Cc1ccccc1	Tau fluor cs inconclusive
O=C(CSc1ccc(-c2ccco2)nn1)Nc1ccccc1	Tau ThT inhib inconclusive
COc1cc(/C=C2\C(=O)NC(=O)N(c3ccccc3)C2=O)cc(OC)c1OC	Tau ThT inhib inconclusive
COc1cccc2c1C(=O)c1c(O)c3c(c(O)c1C2=O)CC(O)(C(C)=NO)CC3OC1CC(N)C(O)C(C)O1 (centres undefined)	USP1 inh 25.1µM (no result: Tau FP inhib, Tau fluor cs, FBPA coupling cs, Tau ThT inhib)
CCc1ccc(N2C(=O)NC(=O)/C(=C\C=C\c3ccco3)C2=O)cc1	Tau FP inhib 12.6µM, Tau ThT inhib 10µM
CC1(C)CC(=O)C2=C(C1)OC(N)=C([N+](=O)[O-])C2c1ccc(C#N)s1 (centres undefined)	Tau FP inhib inconclusive, Tau fluor cs inconclusive, Tau ThT inhib 8.91µM
CCOc1ccc(N2C(=O)/C(=C/c3ccco3)C(=O)NC2=S)cc1	USP1 inh 22.4µM (no result: Tau FP inhib, Tau fluor cs, Tau ThT inhib)
CCc1ccc(N2NC(=O)/C(=C/C=C/c3ccco3)C2=O)cc1	Tau FP inhib inconclusive, Tau fluor cs 10µM[quencher], Tau ThT inhib 8.91µM
CC(C)Oc1ccc(C2C(C#N)=C(N)Oc3c2c(=O)oc2ccccc32)cc1 (centres undefined)	Tau FP inhib inconclusive, Tau fluor cs inconclusive
CCCCN1C(=O)/C(=C/C=C/c2ccco2)C(=O)NC1=S	USP1 inh inconclusive, Tau FP inhib inconclusive, Tau ThT inhib 15.8µM
CC(C)CCNC(=O)c1c(N)n(CC2CCCO2)c2nc3ccccc3nc12 (centres undefined)	USP1 inh inconclusive, Tau fluor cs inconclusive, FBPA coupling cs -42.5, Tau ThT inhib inconclusive
Cc1cc(C)cc(N2C(=O)NC(=O)/C(=C\C=C\c3ccco3)C2=O)c1	Tau FP inhib inconclusive, Tau ThT inhib 12.6µM
Cc1ccc(N2C(=O)NC(=O)/C(=C/c3ccoc3)C2=O)cc1	USP1 inh inconclusive (no result: Tau ThT inhib)
CN1[C@@H]2CC[C@H]1CC(O[C@@H](c1ccccc1)c1ccc(Cl)cc1)C2 (some centres undefined)	Tau ThT inhib inconclusive (no result: USP1 inh)
O=C1NC(=O)N(c2ccccc2)C(=O)/C1=C\C=C\c1ccccc1	Tau FP inhib inconclusive, Tau ThT inhib 11.2µM
CC[C@@H](CO)NC(=O)[C@H]1C=C2c3cccc4c3c(cn4C)C[C@H]2N(C)C1	FBPA coupling cs -42.4, Tau ThT inhib inconclusive (no result: USP1 inh)
CC[C@H]1CN2CCc3cc(OC)c(OC)cc3[C@H]2C[C@@H]1C[C@@H]1NCCc2cc(OC)c(OC)cc21	Tau FP inhib inconclusive (no result: USP1 inh)
CCC(C)NC(=O)c1c(N)n(Cc2ccc3c(c2)OCO3)c2nc3ccccc3nc12 (centres undefined)	Tau FP inhib inconclusive, Tau fluor cs inconclusive, FBPA coupling cs -37.3, Tau ThT inhib 20µM
Cc1ccc(-c2nnc(Nc3ccc(Br)cc3)c3ccccc23)cc1S(=O)(=O)NCc1nc2ccccc2[nH]1	Tau FP inhib inconclusive, Tau fluor cs inconclusive (no result: FBPA coupling cs)
CCCCn1c(N)c(C(=O)NCCN2CCOCC2)c2nc3ccccc3nc21	none
O=C1C=C(N2CC2)c2ccccc2C1=O	USP1 inh 7.08µM (no result: Tau FP inhib, Tau fluor cs, FBPA coupling cs, Tau ThT inhib)
C[C@@H](CO)NC(=O)[C@@H]1C=C2c3cccc4[nH]cc(c34)C[C@H]2N(C)C1	Tau FP inhib inconclusive, Tau fluor cs inconclusive, Tau ThT inhib inconclusive (no result: USP1 inh)
Cc1cccc(N2C(=O)/C(=C/c3ccc(N4CCN(C)CC4)o3)C(=O)NC2=S)c1C	USP1 inh inconclusive
CCOc1ccc(NC(=O)CN(c2ccc(Cl)cc2C)S(=O)(=O)c2ccccc2)cc1	Tau fluor cs inconclusive (no result: FBPA coupling cs)
COc1ccc2c(c1)[C@@]13CCCCC1[C@@H](C2)N(C)CC3 (some centres undefined)	none (no result: USP1 inh)
CCCc1nn(C)c2c1C(c1ccncc1)C(C#N)=C(N)O2 (centres undefined)	Tau ThT inhib inconclusive
C[C@@H]1Cc2c(Cl)cc(C(=O)N[C@H](Cc3ccccc3)C(=O)O)c(O)c2C(=O)O1	none (no result: USP1 inh, Tau FP inhib, Tau fluor cs, Tau ThT inhib)
Cn1cc(C=C2C(=O)NC(=O)NC2=O)c2ccccc21	USP1 inh 28.2µM (no result: Tau FP inhib, Tau fluor cs, Tau ThT inhib)
ClC1=C(Cl)C(Cl)=C(Cl)C1=C/C=C/c1ccccc1	Tau FP inhib inconclusive, Tau fluor cs 14.1µM[quencher], Tau ThT inhib 11.2µM
N#CC(C#N)=NNc1ccc(OC(F)(F)F)cc1	Tau FP inhib inconclusive, Tau fluor cs inconclusive, Tau ThT inhib 7.94µM (no result: USP1 inh)
CCCCC/C=C\C/C=C\CCCCCCCCCC(=O)NCCc1ccc(O)c(O)c1	none (no result: USP1 inh)
CC(C)c1ccc(NC(=O)c2ccc(F)c(S(=O)(=O)N3CCc4ccccc4C3)c2)cc1	Tau FP inhib inconclusive (no result: FBPA coupling cs)
CN1CCc2cc3c(c4c2C1Cc1ccccc1-4)OCO3 (centres undefined)	USP1 inh inconclusive, FBPA coupling cs -34.7 (no result: Tau FP inhib, Tau fluor cs, Tau ThT inhib)
COc1ccc(C2CC(c3c(O)n(C4CCCCC4)c(=O)[nH]c3=O)=Nc3ccccc3S2)cc1 (centres undefined)	Tau ThT inhib inconclusive (no result: FBPA coupling cs)
CN(C)c1ccc(NC(=O)Oc2ccccc2)cc1	Tau FP inhib inconclusive, Tau fluor cs inconclusive, Tau ThT inhib 14.1µM
Cc1ccccc1N1C(=O)NC(=O)/C(=C\c2cc(Br)c(N3CCOCC3)o2)C1=O	USP1 inh inconclusive, Tau FP inhib inconclusive, Tau ThT inhib 15.8µM
Cc1c(C)n(O)c2ccc3nonc3c12	Tau FP inhib inconclusive, Tau ThT inhib 31.6µM
Cc1ccccc1N1C(=O)NC(=O)/C(=C/c2ccc(N3CCOCC3)o2)C1=O	USP1 inh 25.1µM
